Sampled rows, rich in hits. Any-hit rate of the full collection: about 2.7%.
ATG4B inh – ATG4B (human) cysteine protease inhibition; Q9Y4P1; ATG4B cleavage of LC3-PLA2, NBD-HPC fluorescence, 1 h; inhibition, % at 8.33 µM; actives 0.51% (n = 340,000); in the data active = inhibition above about 40%
Target sequence (Q9Y4P1 whole entry, looked up): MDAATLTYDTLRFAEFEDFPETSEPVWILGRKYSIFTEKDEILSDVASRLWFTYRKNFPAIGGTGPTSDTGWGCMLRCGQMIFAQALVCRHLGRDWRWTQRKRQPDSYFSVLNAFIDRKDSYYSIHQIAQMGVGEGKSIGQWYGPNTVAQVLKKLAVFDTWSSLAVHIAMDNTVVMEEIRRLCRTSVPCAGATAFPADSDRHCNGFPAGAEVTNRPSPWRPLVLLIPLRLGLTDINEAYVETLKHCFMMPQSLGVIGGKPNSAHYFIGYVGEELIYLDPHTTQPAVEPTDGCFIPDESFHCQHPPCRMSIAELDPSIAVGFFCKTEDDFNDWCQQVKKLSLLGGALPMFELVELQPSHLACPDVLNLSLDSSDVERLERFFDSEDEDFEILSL
SKN-1 block – C. elegans SKN-1 inhibition | C. elegans VP596 Pgst-4::GFP/RFP ratio, acrylamide-induced, 24 h | inhibition, % at 21.8 µM | actives 0.49% (n = 360,000) | AID 624304;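 active = interference check ratio from 0.5 to 1.5 plus GFP to RFP signal ratio inhibition reaching or exceeding a fixed threshold, cut at about 30% in these data, passing the limit was not always enough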
NRP1-CendR mod – NRP-1/CendR interaction modulation | O14786 | FAM-RPARPAR peptide binding to NRP-1, fluorescence polarization | actives 0.85% (n = 360,000) | inhibition, % at 25 µM;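 active = inhibition or corrected inhibition above about 18%, plus a signal ratio from 0.5 to 1.5, limit read from the data, passing the limit was not always enough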
MPTP block – inhibitors of mitochondrial permeability transition pore | isolated mouse mitochondria, Ca2+ swelling absorbance, 30 min | inhibition, % at 10 µM | actives 1.4% (n = 360,000) | AID 602449;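 active = inhibition of 50% or more, scaled per plate between neutral and stimulator controls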;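 note: 0% = DMSO wells given calcium and 100% = 1 mM EGTA wells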
CFTR F508del cor – correctors of CFTR F508del function in bronchial epithelial cells | activity (quench increase), % at 7.58 µM | actives 0.36% (n = 350,000) | AID 720511 | CFBE cells, YFP halide quenching; stimulated with forskolin plus potentiator P3; % fluorescence drop versus neutral controls;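 active = mean added fluorescence quench of at least 8% versus neutral control, with both replicates also reaching 8%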;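 note: cells transiently co-express mutant CFTR-F508del with the halide-sensitive YFP; corrector assay measuring rescue of mutant channel to the surface after 24 h compound exposure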
An asterisk follows results filed as active; . = no result given; ! = not active in a repeat.

SMILES	ATG4B inh	SKN-1 block	NRP1-CendR mod	MPTP block	CFTR F508del cor
Cn1c(CCNC(=O)c2ccco2)nc2cc(NC(=O)c3ccco3)ccc21	5	-2	8	1	.
CC(C)C[C@H](NC(=O)OC(C)(C)C)C(=O)N[C@@H](CO)[C@H](O)[C@@H]1C[C@@H]1C(=O)NC1CC1	2	4	7	-2	-1
C[C@H](CO)N1C[C@H](C)[C@H](CN(C)S(=O)(=O)c2ccc(Cl)cc2)Oc2c(NC(=O)c3cnccn3)cccc2C1=O	.	.	.	.	-1
O=C1C=CC(=O)c2c(O)c(N3CCN(CCO)CC3)c(Cl)c(O)c21	31	32	55*	9	-8
C[C@H](CO)N1C[C@H](C)[C@@H](CN(C)Cc2ccc(C(=O)O)cc2)Oc2ccc(NS(=O)(=O)c3ccc(F)cc3)cc2C1=O	.	.	.	.	1
CCCC#Cc1ccc([C@@H]2[C@@H](CO)N3CCCCN(S(=O)(=O)c4ccccc4F)C[C@H]23)cc1	.	.	.	.	-4
CCn1c(SCC(=O)N2CCN(c3ccc(F)cc3)CC2)nc2ccccc2c1=O	6	4	29*	2	.
C[C@H](NC(=O)c1nc[nH]c1C(=O)NCc1ccc(CNC(=O)OC(C)(C)C)cc1)c1ccccc1	-9	7	28*	0	3
COCCCN(C(=O)Nc1ccc(C)c(C)c1)C(C)c1ccccn1 (stereo not drawn)	-12	4	-7	0	-3
CCOc1ccc(-c2nnc(-c3ccccc3)o2)cc1	8	38*	1	-6	.
Cc1cc(N2CCCC2)ccc1/C=C1\NC(=S)N(C)C1=O	31	43*	-42	14	.
CCC(=O)Nc1ccc2c(c1)C(=O)N(C)[C@@H]1CC[C@@H](CC(=O)N[C@H](C)c3ccccc3)O[C@@H]1CO2	.	.	.	.	0
Cc1ccc(S(=O)(=O)N(CCCc2c(C)nc(N)[nH]c2=O)Cc2ccc([N+](=O)[O-])cc2)cc1	.	24	-2	4	1
CCN1[C@@H]2c3ccc(-c4cccnc4)c(=O)n3C[C@@H]2[C@@H](CO)[C@@H]1C(=O)NCCc1cn(C)cn1	.	.	.	.	1
O=S(=O)(c1ccccc1)N1C[C@@H]2[C@H](c3ccccc31)[C@@H](CO)N2Cc1ccc2c(c1)OCO2	.	.	.	.	-6
COc1ccc2[nH]c3c(N4CC(C)OC(C)C4)ncnc3c2c1 (stereo not drawn)	-9	.	.	.	.
C[C@H]1CN([C@@H](C)CO)C(=O)Cc2cc(NC(=O)c3ccncc3)ccc2O[C@@H]1CN(C)Cc1ccncc1	.	.	.	.	0
CC(C)Cn1c(/C=C/c2ccccc2)nc2ccccc21	32	16	-1	2	.
Cc1cc2ccccc2n1CCNC(=O)C1CC1	-6	47*	6	3	0
O=C(NNS(=O)(=O)c1ccc([N+](=O)[O-])cc1)c1ccncc1	-3	4	1	0	-1
Fc1ccc(-c2cnn3c(-c4ccncc4)ccnc23)cc1	-15	41*	-8	3	-1
O=C(C[n+]1ccccc1)N/N=C/c1ccccc1Cl	0	9	26*	0	1
CCC(=O)N1CC2(CCN(Cc3ccc(Cl)cc3)CC2)c2c([nH]c3cc(OC)ccc23)[C@H]1CO	.	.	.	.	9.8*
O=c1[nH]c(CN2CCN(c3ccc(O)cc3)CC2)nc2scc(-c3ccc(Cl)cc3)c12	-4	12	-14	2	13*
O=C(O)CN1C(=O)/C(=C\c2ccccc2OCc2ccccc2)SC1=S	.	-6	-41	2	-5
SMILES	ATG4B inh	SKN-1 block	NRP1-CendR mod	MPTP block	CFTR F508del cor
O=C(CN(C(=O)CNC(=O)c1ccco1)c1ccc2c(c1)OCO2)NC1CCCCC1	0	11	10	1	.
O=C(N/N=C/c1c(O)ccc2ccccc12)c1ccc(CO)nc1	-7	-2	-87	0	14*
O=C(NC(=S)Nc1ccc2c(c1)OCCO2)c1cccc(Br)c1	-11	4	-1	2	.
CCCN1[C@@H]2Cn3c(ccc(C4=CCCCC4)c3=O)[C@H]1[C@@H](C(=O)NCC(F)(F)F)[C@@H]2CO	.	.	.	.	-4
COc1ccc(S(=O)(=O)Nc2ccc3c(c2)C(=O)N([C@H](C)CO)C[C@@H](C)[C@@H](CN(C)C(=O)Nc2c(C)noc2C)O3)cc1	.	.	.	.	8
Cc1cccc(C)c1NC(=O)CSc1nnc(-c2ccoc2C)n1CCc1ccccc1	-4	13	21*	0	.
NS(=O)(=O)c1ccc(CNC(=S)NCc2ccc(F)cc2)cc1	-3	12	25*	0	4
CCCc1cc2nnc(SCC(=O)N(C)C3CCCCC3)n2c(N)n1	5	43*	5	-2	-2
CCc1ccc(-c2nc(-c3ccncc3)no2)cc1	-1	48*	6	0	.
O=C(Nc1ccc(C2CC2(Cl)Cl)cc1)c1ccccc1Br (stereo not drawn)	16	47*	-2	1	1
C[C@@H]1CN([C@H](C)CO)C(=O)Cc2cc(NS(=O)(=O)c3cccs3)ccc2O[C@@H]1CN(C)Cc1ccc(Cl)c(Cl)c1	.	.	.	.	-1
O=C(C1CCCC1)N1CC(=O)N2[C@H](CO)[C@@H](c3ccc(C#CC4CCCC4)cc3)[C@H]2C1	.	.	.	.	0
CC(C)CC#Cc1ccc2c(c1)O[C@H](CN(C)Cc1ccncc1)[C@H](C)CN([C@@H](C)CO)S2(=O)=O	.	.	.	.	1
C[C@@H]1CN([C@@H](C)CO)C(=O)c2cc(NC(=O)C3CC3)ccc2O[C@@H]1CN(C)C(=O)Nc1cccc2ccccc12	.	.	.	.	-1
O=c1[nH]c(=O)n(C2OC(CO)C(O)C(O)C2O)cc1F (stereo not drawn)	.	.	.	.	-3
COc1ccc(C(=O)Nc2cccc(OC(=O)c3ccc(C)c(C)c3)c2)cc1	38	42*	-8	2	.
Cc1ccn(C(=O)c2cc3c(C)nn(-c4ccccc4)c3s2)n1	-3	-22	28*	-2	.
COc1ccc(Nc2nccc(-c3cccc(N)c3)n2)cc1	-11	-13	20*	1	3
COc1ccc(NS(=O)(=O)c2ccc(C)c(NC(=O)CN3C(=O)NC4(CCCC4)C3=O)c2)cc1	-3	4	30*	0	1
CN(C)c1cccc2c(S(=O)(=O)NC(=O)[C@H]3O[C@@H](n4cnc5c(N)ncnc54)[C@H](O)[C@@H]3O)cccc12	.	3	25*	-1	3
Cc1ccc[n+](-c2[nH]c(=O)sc2/C=N/N=C(\[O-])CCn2c3ccccc3c3ccccc32)c1	-8	-8	14	4	2
N#C/C(=C\C=C\c1ccccc1)c1nc(-c2ccc3c(c2)OCO3)cs1	5	47*	121	17	.
Cc1cccc(OCCSCc2nc3ccccc3[nH]2)c1	3	10	-7	2	.
C[C@H](CO)N1C[C@H](C)[C@@H](CN(C)Cc2ccncc2)Oc2ccc(NC(=O)CCN3CCOCC3)cc2CC1=O	.	.	.	.	-4

Bioassay records: PubChem BioAssay, several laboratories
